According to PubChem BioAssay (EPA / NIEHS):
Some compounds were tested as several samples or in several runs, with calls that do not always agree. Activity calls are given as the source filed them. How the source made its calls: active means hit-call score of the fitted dose curve at least 0.9, where 1 is the maximum; inactive means score below 0.9.

Experiment: ATG_CRE_CIS: Attagene CIS-FACTORIAL HepG2 Assay for human cAMP Responsive Element (CRE) binding protein 3 (AID 2282926)
Conditions: HepG2 CRE cis-reporter, Attagene multiplexed mRNA; actives raise or lower the signal
Protocol: ATG_CIS is a cell-based, multiplexed-readout assay that uses HepG2, a human liver cell line, with measurements taken at 24 hours after chemical dosing in a 24-well plate.ATG_CRE_CIS is one of 52 assay component(s) measured or calculated from the ATG_CIS assay. It is designed to make measurements of mRNA induction, a form of inducible reporter, as detected with fluorescence intensity signals by Reverse transcription polymerase chain reaction (RT-PCR) and Capillary electrophoresis technology.Data from the assay component ATG_CRE_CIS was analyzed into 1 assay endpoint. This assay endpoint, ATG_CRE_CIS, was analyzed with bidirectional fitting relative to DMSO as the negative control and baseline of activity. Using a type of inducible reporter, measures of mRNA for gain or loss-of-signal activity can be used to understand the reporter gene at the transcription factor-level as they relate to the gene CREB3. Furthermore, this assay endpoint can be referred to as a primary readout, because this assay has produced multiple assay endpoints where this one serves a reporter gene function. To generalize the intended target to other relatable targets, this assay endpoint is annotated to the dna binding intended target family, where the subfamily is basic leucine zipper.
Human liver HepG2 cells are transiently transfected with multiple reporter transcription units (MRTUs) in 6-well plates using FuGene 6 reagent (Roche; 3 ml FuGene/1 mg DNA). The MRTU constructs are regulated by a cis-regulating element (promoter). […] A major difference between the CIS and TRANS system is that in CIS activities of endogenous TFs are measured, whereas the TRANS assay evaluates changes in activities of exogenous, chimeric NR-Gal4 proteins. […] At the end of 24 hour incubation, total RNA was isolated using TriZol reagent (Invitrogen). The isolated RNA is then reverse-transcribed using oligo(dT) primer and Mo-MLV reverse transcriptase (Invitrogen) with DNAse I (Ambion) treatment for 30 min. The one-tenth of the produced cDNA was amplified by PCR using Taq DNA polymerase (Invitrogen) and two reporter sequence-specific primers. The PCR products were fluorescently labeled by primer extension with 6-arboxyfluorescein (6-FAM) 5'-labeled reporter sequence-specific primer (2 min at 95 C, 20 s at 68 C and 10 min at 72 C) and these products were digested with 5U of HpaI (New England Biolabs) for 2h at 37 C. The fragments were purified using Qiaquick PCR columns (Qiagen), analyzed on an ABI 3130xL genetic analyzer (Applied Biosystems) with peak positions identified by using a set of X-rhodamine (ROX)-labeled MapMarker1000 molecular weight standards (BioVentures). The raw capillary electrophoresis data was processed using Attagraph software (Attagene).
In the case of `OCC(F)(F)C(F)(F)C(F)(F)C(F)(F)C(F)(F)C(F)F`, the outcome is reported as “inactive”. With `NC(=O)C(F)(F)C(F)(F)C(F)(F)C(F)(F)F` the outcome was “inactive”. With `CCC(=O)OCCc1ccccc1` the outcome was “inactive”. In the case of `O=S(=O)(OCC(F)F)C(F)(F)F`, the outcome is reported as “inactive”. With `O[Si](c1ccccc1)(c1ccccc1)c1ccccc1` the outcome was “inactive”. In the case of `O=C(O)C(F)(F)C(F)(F)C(F)(F)C(F)(F)F`, the outcome is reported as “inactive”. For `CCCCCCCCCCCCCCCC[N+](C)(C)Cc1ccccc1`, the outcome was “inactive”. For `O=C(O)C(F)(OC(F)(F)C(F)(OC(F)(F)C(F)(OC(F)(F)C(F)(F)C(F)(F)F)C(F)(F)F)C(F)(F)F)C(F)(F)F` (stereo not given), the outcome was “inactive”. For `OCC(F)(F)C(F)(F)C(F)(F)F`, the outcome was “inactive”. For `CNC(=S)NC`, the outcome was “inactive”. With `FC(F)(F)C(F)(F)C(F)(F)C(F)(F)C(F)(F)C(F)(F)C(F)(F)C(F)(F)F` the outcome was “inactive”. With `FC(F)(F)C(F)(F)C(F)(F)CI` the outcome was “inactive”. In the case of `CC/C=C\CCOC(C)=O`, the outcome is reported as “inactive”. With `O=C(O)C(F)(F)C(F)(F)C(F)(F)C(F)(F)C(F)(F)C(F)(F)C(F)(F)C(F)(F)Cl` the AC50 was 50 µM (active) and the outcome was “inactive”. In the case of `C=CC/C=C/C/C=C/C/C=C/C`, the outcome is reported as “inactive”. With `OCC(F)(F)C(F)(F)C(F)(F)C(F)(F)C(F)(F)C(F)(F)F` the outcome was “inactive”. With `CCCCC(CC)COP(=O)(O)OCC(CC)CCCC` (stereo not given) the outcome was “inactive”. With `CCCCNc1ccccc1` the outcome was “inactive”. With `c1ccc(B(c2ccccc2)c2ccccc2)cc1` the outcome was “inactive”. In the case of `Cc1ccc(S(=O)(=O)OCC(F)(F)C(F)(F)C(F)(F)C(F)(F)C(F)(F)C(F)F)cc1`, the outcome is reported as “inactive”. For `CC(C)c1ccccc1N`, the outcome was “inactive”. With `Oc1ccc(Nc2ccccc2)cc1` the outcome was “inactive”. For `CC(=O)Nc1ccc(N=Nc2cc(C)ccc2O)cc1`, the outcome was “inactive”. With `CCCCOc1ccc(N)cc1` the outcome was “inactive”. In the case of `Cc1cccc(N(C)C)c1`, the outcome is reported as “inactive”. In the case of `C=C(C)C(=O)OCC(F)(F)C(F)(F)C(F)(F)C(F)(F)C(F)(F)C(F)(F)C(F)(F)F`, the outcome is reported as “inactive”. With `O=C(O)C(F)(F)C(F)(F)F` the outcome was “inactive”. In the case of `O=C(CC(=O)C(F)(F)C(F)(F)F)C(F)(F)F`, the outcome is reported as “inactive”. In the case of `O=S(=O)(OCCOC(F)(F)F)C(F)(F)F`, the outcome is reported as “inactive”. For `O=C(O)C(F)(F)C(F)(F)C(F)F`, the outcome was “inactive”. With `Nc1cc(Cl)c(N)c(Cl)c1` the outcome was “inactive”. In the case of `FC(F)(F)C(F)(F)C(F)(F)C(F)(F)C(F)(F)C(F)(F)CCS`, the outcome is reported as “inactive”. With `O=P(O)(O)OCCC(F)(F)C(F)(F)C(F)(F)C(F)(F)C(F)(F)C(F)(F)F` the outcome was “inactive”. In the case of `COC(=O)C1CCC(C(=O)OC)CC1` (stereo not given), the outcome is reported as “inactive”. For `C=CC(F)(F)C(F)(F)C(F)(F)C(F)(F)C(F)(F)C(F)(F)C(F)(F)C(F)(F)C=C`, the outcome was “inactive”. In the case of `CCc1ccc(C(c2ccc(CC)cc2)C(Cl)Cl)cc1`, the outcome is reported as “inactive”. In the case of `CS(C)(=O)=O`, the outcome is reported as “inactive”. With `FC(F)(F)C(F)(F)C(F)(F)C(F)(F)C(F)(F)C(F)(F)C(F)(F)I` the outcome was “inactive”. With `CCCCCC=O` the outcome was “inactive”.
